Active and inactive are the calls of the source.
What was measured:
[1] = tested on: Plasmodium falciparum Sir2 (PF13_0152, Sir2A); test: Plasmodium falciparum Sir2A binding compounds – biochemical, small-molecule microarray, 635 nm fluorescence, primary screen (AID 1098); conditions: fluorescence 635 nm, higher = more signal;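 further: score merges spot fluorescence intensity with its signal-to-noise ratio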
[2] = probe aDKK1 binding to arrayed compounds – biochemical, biotinylated probe, 635/667 nm fluorescence, primary screen (AID 1099); conditions: small-molecule microarray, higher = more signal;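 further: score merges 667nm spot fluorescence with signal to noise across triplicate slides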
[3] = probe aCHRDL2 binding to arrayed compounds – biochemical, biotinylated probe, 635/667 nm fluorescence, primary screen (AID 1100); conditions: small-molecule microarray, higher = more signal
[4] = change in splice reporter luminescence, either direction, cell-based, HEK293, spliceosome inhibition project, primary screen (AID 1101); conditions: HEK293 splicing luciferase reporter, 24 h, higher = more signal, called active from +8 up or from −8 down;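 further: HEK293 cells carrying a splicing-competent luciferase reporter gene; test concentration not given here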
[5] = target: Fibroblast growth factor 10 (Homo sapiens) (UniProt O15520); test: compounds binding fibroblast growth factor 10 – biochemical, small-molecule microarray, 635 nm fluorescence, primary screen (AID 1102); conditions: FGF10 binding, fluorescence 635 nm, higher = more signal
Sequence of Fibroblast growth factor 10 (Homo sapiens) (O15520 whole entry, looked up): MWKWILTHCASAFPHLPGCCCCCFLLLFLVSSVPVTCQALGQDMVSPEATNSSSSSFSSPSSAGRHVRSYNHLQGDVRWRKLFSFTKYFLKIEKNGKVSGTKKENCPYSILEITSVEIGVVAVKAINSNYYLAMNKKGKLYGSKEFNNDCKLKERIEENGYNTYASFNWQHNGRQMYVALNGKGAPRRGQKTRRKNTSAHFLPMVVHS

[6] = tested on: glycogen synthase kinase-3 (GSK3A per assay name; protocol says GSK3B); test: compounds binding glycogen synthase kinase-3 – biochemical, small-molecule microarray, 635 nm fluorescence, GSK3A, primary screen (AID 1103); conditions: fluorescence 635 nm, higher = more signal; further: the record names both GSK3A and GSK3B
[7] = target: Epidermal growth factor receptor (Homo sapiens) (UniProt P00533); test: compounds binding epidermal growth factor receptor – biochemical, small-molecule microarray, 635 nm fluorescence, primary screen (AID 1104); conditions: EGFR binding, higher = more signal;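 further: score merges 667 nm emission intensity with spot signal to noise over triplicate slides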
Sequence of Epidermal growth factor receptor (Homo sapiens) (P00533 whole entry, looked up): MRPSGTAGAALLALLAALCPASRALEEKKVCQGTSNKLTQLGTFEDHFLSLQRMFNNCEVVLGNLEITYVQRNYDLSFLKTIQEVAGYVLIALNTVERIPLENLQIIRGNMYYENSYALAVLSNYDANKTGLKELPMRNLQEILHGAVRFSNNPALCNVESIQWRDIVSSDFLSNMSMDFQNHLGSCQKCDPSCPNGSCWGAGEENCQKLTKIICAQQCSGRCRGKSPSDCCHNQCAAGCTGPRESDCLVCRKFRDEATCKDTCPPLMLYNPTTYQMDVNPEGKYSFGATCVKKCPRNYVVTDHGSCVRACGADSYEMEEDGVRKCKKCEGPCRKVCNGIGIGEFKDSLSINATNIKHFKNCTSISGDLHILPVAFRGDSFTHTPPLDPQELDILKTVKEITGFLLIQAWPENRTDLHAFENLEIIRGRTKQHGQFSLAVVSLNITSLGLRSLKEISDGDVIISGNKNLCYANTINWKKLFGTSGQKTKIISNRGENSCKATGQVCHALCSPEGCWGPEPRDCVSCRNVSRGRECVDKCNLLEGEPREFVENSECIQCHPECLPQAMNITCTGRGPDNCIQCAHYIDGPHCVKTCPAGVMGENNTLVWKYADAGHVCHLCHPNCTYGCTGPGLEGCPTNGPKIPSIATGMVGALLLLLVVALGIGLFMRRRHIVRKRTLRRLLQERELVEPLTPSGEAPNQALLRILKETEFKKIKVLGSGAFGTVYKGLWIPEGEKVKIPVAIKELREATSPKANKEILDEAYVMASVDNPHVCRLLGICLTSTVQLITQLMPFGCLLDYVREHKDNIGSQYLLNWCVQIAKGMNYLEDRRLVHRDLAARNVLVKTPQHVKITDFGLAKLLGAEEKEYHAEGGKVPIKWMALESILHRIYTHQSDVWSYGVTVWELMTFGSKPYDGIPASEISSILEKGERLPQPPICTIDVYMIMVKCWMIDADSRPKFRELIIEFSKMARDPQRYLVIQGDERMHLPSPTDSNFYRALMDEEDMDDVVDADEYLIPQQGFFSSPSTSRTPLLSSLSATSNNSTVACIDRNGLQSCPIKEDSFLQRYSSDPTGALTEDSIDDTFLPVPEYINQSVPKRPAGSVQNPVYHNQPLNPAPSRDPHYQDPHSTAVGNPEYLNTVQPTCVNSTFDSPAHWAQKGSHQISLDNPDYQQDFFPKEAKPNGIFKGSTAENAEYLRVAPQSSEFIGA

[8] = target: Follistatin-related protein 3 (Homo sapiens) (UniProt O95633); test: compounds binding follistatin-related protein 3 – biochemical, small-molecule microarray, 635 nm fluorescence, primary screen (AID 1105); conditions: FSTL3 binding, higher = more signal;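 further: score merges emission near 667 nm and signal to noise per printed spot across three slides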
Sequence of Follistatin-related protein 3 (Homo sapiens) (O95633 whole entry, looked up): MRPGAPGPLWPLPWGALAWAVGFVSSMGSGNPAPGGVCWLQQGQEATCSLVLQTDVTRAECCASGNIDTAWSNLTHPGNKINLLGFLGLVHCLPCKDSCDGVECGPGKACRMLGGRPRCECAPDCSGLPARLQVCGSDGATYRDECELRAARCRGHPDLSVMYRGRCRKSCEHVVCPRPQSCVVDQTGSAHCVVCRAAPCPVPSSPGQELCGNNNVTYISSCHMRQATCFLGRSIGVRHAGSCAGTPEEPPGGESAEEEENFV

[9] = target: Dickkopf-related protein 1 (Homo sapiens) (UniProt O94907); test: small molecules binding DKK1 protein – biochemical, small-molecule microarray, 635 nm fluorescence scan, primary screen (AID 1106); conditions: higher = more signal;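 further: score merges emission near 667 nm with signal to noise over three replicate slides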
Sequence of Dickkopf-related protein 1 (Homo sapiens) (O94907 whole entry, looked up): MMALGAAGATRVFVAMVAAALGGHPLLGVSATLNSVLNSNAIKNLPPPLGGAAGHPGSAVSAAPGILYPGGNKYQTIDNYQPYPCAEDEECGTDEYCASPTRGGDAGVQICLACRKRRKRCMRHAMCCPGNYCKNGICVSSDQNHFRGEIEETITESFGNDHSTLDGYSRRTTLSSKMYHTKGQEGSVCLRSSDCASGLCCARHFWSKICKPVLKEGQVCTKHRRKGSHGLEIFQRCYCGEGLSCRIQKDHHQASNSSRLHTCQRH

[10] = tested on: Inhibin beta A chain (activin A); test: small molecules binding activin A – biochemical, small-molecule microarray, 635 nm fluorescence scan, primary screen (AID 1107); conditions: INHBA, higher = more signal;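 further: mouse activin A protein probed at 4.33 µg/mL on printed slides; score merges bound-protein fluorescence near 667 nm with spot signal-to-noise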
[11] = tested on: Human papillomavirus type 1a protein E7 (residues 44-93); test: small molecules binding HPV E7 44-93 – biochemical, small-molecule microarray, residues 44-93, 635 nm fluorescence, primary screen (AID 1108); conditions: fluorescence 635 nm, higher = more signal;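 further: E7 fragment applied at 1 µg/mL in TBST for 1 h at 4 C; score combines spot fluorescence with its signal to noise ratio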
[12] = hepatitis C replication reporter changes, two-sided – Huh7 cells, luciferase reporter, HCV replication inhibitor project, primary screen (AID 1109); conditions: Huh7 HCV replicon luciferase reporter, 48 h; higher = more signal;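 further: huh7 hepatoma cells harbouring a luciferase neomycin HCV replicon reporter; luciferase luminescence as measure of HCV replicon replication; test concentration not given here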
[13] = target: Left-right determination factor 2 (Homo sapiens) (UniProt O00292); test: small molecules binding LEFTY2 protein – biochemical, small-molecule microarray, 635 nm fluorescence scan, primary screen (AID 1110); conditions: higher = more signal
Sequence of Left-right determination factor 2 (Homo sapiens) (O00292 whole entry, looked up): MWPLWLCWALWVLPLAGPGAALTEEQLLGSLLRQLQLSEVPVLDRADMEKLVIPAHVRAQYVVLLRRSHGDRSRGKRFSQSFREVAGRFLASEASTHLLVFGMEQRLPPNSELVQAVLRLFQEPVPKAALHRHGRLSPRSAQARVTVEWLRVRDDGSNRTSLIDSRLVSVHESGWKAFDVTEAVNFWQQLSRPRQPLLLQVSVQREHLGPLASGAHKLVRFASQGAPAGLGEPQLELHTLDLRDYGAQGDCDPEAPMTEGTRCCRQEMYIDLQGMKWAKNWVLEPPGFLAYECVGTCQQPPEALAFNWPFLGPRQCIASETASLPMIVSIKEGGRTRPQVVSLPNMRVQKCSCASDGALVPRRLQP

[14] = target: Calmodulin-1 (Homo sapiens) (UniProt P0DP23); test: small molecules binding calmodulin-1 with EGTA – biochemical, small-molecule microarray, Cy5-labelled CALM1, profiling panel (AID 1111); conditions: Cy5-CALM1 binding fluorescence, higher = more signal;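 further: labelled calmodulin applied in Tris saline Tween buffer holding calcium plus EGTA and DTT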
[15] = target: Calmodulin-1 (Homo sapiens) (UniProt P0DP23); test: small molecules binding Ca-loaded calmodulin-1 – biochemical, small-molecule microarray, Cy5-labelled CALM1, plus calcium, artefact control for SMM control-protein annotation, profiling panel (AID 1112); conditions: Cy5-CALM1 binding fluorescence, higher = more signal;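 further: score merges spot fluorescence with signal to noise from triplicate slides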
[16] = probe aWnt5a binding to arrayed compounds – biochemical, biotinylated probe, 635/667 nm fluorescence, primary screen (AID 1113); conditions: small-molecule microarray, higher = more signal;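 further: score merges 667 nm fluorescence intensity with signal-to-noise per printed feature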
[17] = probe aShh binding to arrayed compounds – biochemical, biotinylated probe, 635/667 nm fluorescence, primary screen (AID 1114); conditions: small-molecule microarray, higher = more signal;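 further: probe is biotin-labelled aShh protein from a stem cell growth factor screen; measures binding of labelled protein to compounds printed on the slide; score merges feature fluorescence at 667 nm with signal-to-noise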
[18] = probe aNog binding to arrayed compounds – biochemical, biotinylated probe, 635/667 nm fluorescence, primary screen (AID 1115); conditions: small-molecule microarray, higher = more signal;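 further: probe is biotinylated aNog protein used at 0.15 µg/mL for 1 h at 4 C; z-score combines 667 nm fluorescence of each spot with its signal to noise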
[19] = target: Torsin-1A-interacting protein 1 (Homo sapiens) (UniProt Q5JTV8); test: compound microarray binding of lysate hLAP1 – cell lysate, small-molecule microarray, COS7 lysate, 635/667 nm fluorescence, primary screen (AID 1116); conditions: 635 nm fluorescence, higher = more signal
Sequence of Torsin-1A-interacting protein 1 (Homo sapiens) (Q5JTV8 whole entry, looked up): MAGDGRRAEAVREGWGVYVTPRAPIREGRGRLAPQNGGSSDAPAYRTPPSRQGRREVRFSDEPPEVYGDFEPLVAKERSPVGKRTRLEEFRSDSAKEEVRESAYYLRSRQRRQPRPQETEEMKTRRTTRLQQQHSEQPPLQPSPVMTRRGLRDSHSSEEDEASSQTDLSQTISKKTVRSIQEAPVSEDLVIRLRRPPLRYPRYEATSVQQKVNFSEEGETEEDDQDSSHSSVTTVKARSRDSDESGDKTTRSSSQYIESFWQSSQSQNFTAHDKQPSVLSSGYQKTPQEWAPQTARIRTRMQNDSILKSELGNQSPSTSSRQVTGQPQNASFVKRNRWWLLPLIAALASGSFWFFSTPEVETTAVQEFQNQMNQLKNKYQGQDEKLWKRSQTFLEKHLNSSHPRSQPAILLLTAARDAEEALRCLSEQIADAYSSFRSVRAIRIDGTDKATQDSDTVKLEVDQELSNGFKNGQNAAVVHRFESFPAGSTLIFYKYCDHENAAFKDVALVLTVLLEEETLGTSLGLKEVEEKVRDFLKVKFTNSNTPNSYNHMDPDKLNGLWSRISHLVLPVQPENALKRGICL

[20] = target: Alpha-bungarotoxin (Bungarus multicinctus) (UniProt P60615); test: compounds binding labelled alpha-BTX control protein – biochemical, small-molecule microarray, Alexa647 label, 635/667 nm fluorescence, artefact control for SMM control protein annotation, profiling panel (AID 1117); conditions: alpha-BTX-A647 binding fluorescence, higher = more signal
Sequence of Alpha-bungarotoxin (Bungarus multicinctus) (P60615 whole entry, looked up): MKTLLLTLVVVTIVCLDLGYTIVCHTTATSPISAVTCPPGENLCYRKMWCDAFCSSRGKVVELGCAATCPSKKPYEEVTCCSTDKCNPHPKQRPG

SMILES | composite z-score [1] | composite z-score [2] | composite z-score [3] | z-score [4] | composite z-score [5] | composite z-score [6] | composite z-score [7] | composite z-score [8] | composite z-score [9] | composite z-score [10] | composite z-score [11] | z-score [12] | composite z-score [13] | composite z-score [14] | composite z-score [15] | composite z-score [16] | composite z-score [17] | composite z-score [18] | composite z-score [19] | composite z-score [20]
C=CC(COC(C)=O)NS(=O)(=O)c1ccc(Br)cc1 (stereo not given) | 0.669 | -0.461 | -0.501 | 0.217 (inactive) | 0.632 | 0.903 | 0.642 | 1.01 | 0.684 | 0.12 | 0.62 | -0.437 | 0.65 | -0.467 | -0.883 | 0.093 | 0.0948 | -0.149 | 0.366 | 0.601
C[N+](C)(C)CCCCCCNC(=O)[C@H]1C[C@H]2C(=O)N3CCC[C@H]3C(=O)N2[C@H]1c1ccc(O)cc1 | 1.07 | -0.258 | -0.201 | -0.677 (inactive) | 0.205 | 0.196 | -0.278 | 0.196 | 0.744 | 1.03 | 1.41 | 0.741 | 0.26 | 0.0573 | -0.965 | -0.178 | 0.0639 | -0.29 | 0.541 | -0.37
CCCCCN1CC=CC23O[C@@H]4/C=C\CCC(C)OC(=O)C4[C@H]2C(=O)N(CCCCCO)[C@@H]3C1=O (stereo not given in full) | 0.16 | -0.499 | -0.0779 | -0.228 (inactive) | -0.57 | -0.77 | 0.361 | -0.501 | -1.07 | -0.362 | -1.38 | 0.0822 | -0.594 | -0.476 | -0.561 | -0.298 | -0.147 | -0.24 | -0.912 | -0.937
O=C1OCCC/C=C\[C@H]2OC34C=CCN(Cn5nnc6ccccc65)C(=O)[C@H]3N(CCCCCO)C(=O)[C@@H]4C12 (stereo not given in full) | 0.957 | -0.118 | 0.584 | -0.586 (inactive) | -1.08 | -1.7 | -0.97 | -0.751 | -1.45 | 0.702 | -0.921 | 0.0311 | -1.5 | -0.709 | -0.388 | -0.175 | -0.0035 | -0.0894 | -0.118 | -0.697
CCCCC=C[C@@H](NC(=O)c1ccc(C(=O)OC)cc1)c1ccccc1 | 0.741 | -0.095 | 0.613 | -3.67 (inactive) | 0.335 | 0.804 | 0.239 | 0.279 | 0.393 | 0.629 | 1.1 | -1.36 | 0.107 | 0.168 | -0.128 | -0.15 | 0.0711 | 0.122 | 0.0279 | 0.926
CCC[C@@H]1C=C(C(=O)O)[C@H](c2ccc(C)cc2)N1S(=O)(=O)c1ccc(C)cc1 | 0.706 | 0.36 | 0.817 | 1.04 (inactive) | 0.74 | 0.415 | -0.278 | 0.192 | -0.435 | 0.71 | 1.36 | 0.641 | -0.442 | 0.665 | 0.0233 | -0.0819 | 0.0815 | 0.582 | 0.959 | 1.45
COc1ccc(CCNC(=O)[C@@]2(c3ccc([N+](=O)[O-])cc3)CC(=O)N(CC34CC5CC(CC(C5)C3)C4)[C@@H]2c2ccc(CO)cc2)cc1 | 1.06 | 1.38 | 0.764 | 0.539 (inactive) | 0.76 | 1.07 | 0.453 | 1.03 | 0.828 | 0.432 | 1.42 | -3.38 | 0.614 | 0.581 | 0.084 | -0.0202 | 0.2 | -0.0281 | 0.299 | 0.155
Cc1ccc(S[C@]2(C(=O)O)CC(=O)N(C3Cc4ccccc4C3)[C@@H]2c2ccc(CO)cc2I)cc1 | 0.787 | 0.425 | 1.05 | -0.0201 (inactive) | -0.345 | -0.695 | -1.04 | -0.75 | -0.649 | 1.11 | -0.104 | -0.517 | -0.67 | -0.212 | -0.196 | -0.117 | -0.156 | 0.22 | 0.365 | 0.835
Cc1cc(C)c(C(O)C2C=CC3C(=O)N(C)C(=O)C3N2Nc2ccccc2)c(C)c1 (stereo not given) | 1.13 | 1.84 | 0.796 | 0.55 (inactive) | 0.636 | 0.399 | 0.745 | 0.38 | 0.209 | 1.25 | -0.7 | 0.228 | 0.627 | 1.16 | -0.0299 | 0.881 | 0.365 | 1.45 | 1.23 | 0.821
Cc1ccccc1C(O)C1C=CC2C(=O)N(C)C(=O)C2N1Nc1ccccc1 (stereo not given) | 1.06 | 0.973 | 1.07 | 0.0737 (inactive) | 0.2 | 0.63 | -0.0369 | 0.304 | 0.0139 | 1.16 | 0.633 | -0.712 | 0.103 | 2.3 | 1.06 | 0.111 | -0.0289 | 1.07 | 1.91 | 1.08
COCCOC(=O)N1C(=O)[C@@]2(c3ccccc31)[C@H](C(=O)Nc1nc3ccccc3s1)[C@H]1C(=O)O[C@H](c3ccccc3)[C@H](c3ccccc3)N1[C@@H]2c1ccc(OCCO)cc1 | 1.11 | 0.186 | 0.54 | -0.128 (inactive) | 1.26 | 1.3 | 0.331 | 1.11 | 0.427 | 0.464 | 1.37 | -2.05 | 0.382 | 1.31 | 0.773 | 0.135 | -0.0626 | 0.544 | 0.96 | 1.6

Reference: PubChem BioAssay
